Inconclusive results are not listed. Active and inactive are the calls of the source. The calls were made as follows: active = hit-call score of the fitted dose curve at least 0.9, where 1 is the maximum; inconclusive = response in the unintended direction; inactive = score below 0.9.
Target: human Peroxisome Proliferator-activated Receptor delta (PPARd), PPARD (gene 5467) (UniProt Q03181)
Assay: ERF_US_NR_hPPARD: Eurofins (ERF) Nuclear Receptor (NR) Cell Based Protein-Protein Interaction LeadHunter Assay for human Peroxisome Proliferator-activated Receptor delta (PPARd) Agonism
Experimental: ERF_US_NR_hPPARD is a cell-based, single-readout assay that uses extracted gene-proteins in a cell-line assay. Measurements were taken 5 hours after chemical dosing in a 384-well plate. See PPARdelta Human NHR Cell Based Agonist Protein-Protein Interaction Assay, DiscoverX.ERF_US_NR_hPPARD is an assay component calculated from the ERF_US_NR_hPPARD assay. It is designed to measure radioligand binding using a type of binding reporter as detected by scintillation counting with radiometry technology.Data from the assay component ERF_US_NR_hPPARD was analyzed at the assay endpoint, ERF_US_NR_hPPARD, in the positive analysis fitting direction relative to DMSO as the negative control and baseline of activity. Using a type of binding reporter, gain-of-signal activity can be used to understand changes in binding as they relate to gene PPARD. To generalize the intended target to other relatable targets, this assay endpoint is annotated to the nuclear receptor intended target family, where the subfamily is non-steroidal.
Cells were seeded in a total volume of 20 uL into white walled, 384-well microplates and incubated at 37C overnight prior to testing. Briefly, intermediate dilution of sample stocks was performed to generate 5X sample in assay buffer. 5 uL of 5X sample was added to cells and incubated at 37C for 300 minutes. […] The results are expressed as a percent efficacy of the control ligand.

Sequence of human Peroxisome Proliferator-activated Receptor delta (PPARd), PPARD (gene 5467) (Q03181 whole entry, looked up): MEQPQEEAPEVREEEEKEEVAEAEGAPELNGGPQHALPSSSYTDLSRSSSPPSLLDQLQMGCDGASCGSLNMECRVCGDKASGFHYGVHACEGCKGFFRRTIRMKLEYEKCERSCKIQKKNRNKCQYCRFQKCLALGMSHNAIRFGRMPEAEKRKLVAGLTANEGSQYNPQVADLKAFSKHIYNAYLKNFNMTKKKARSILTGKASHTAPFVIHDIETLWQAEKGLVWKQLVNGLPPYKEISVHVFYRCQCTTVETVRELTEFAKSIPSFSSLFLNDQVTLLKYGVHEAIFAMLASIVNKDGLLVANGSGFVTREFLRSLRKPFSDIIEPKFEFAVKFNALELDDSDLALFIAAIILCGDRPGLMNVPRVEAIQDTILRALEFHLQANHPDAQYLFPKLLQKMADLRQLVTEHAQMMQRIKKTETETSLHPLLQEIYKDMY

SMILES | outcome
O=C(O)CCC(F)(F)C(F)(F)C(F)(F)F | inactive
O=C(CC(=O)C(F)(F)C(F)(F)C(F)(F)F)c1cccs1 | inactive

Reference: PubChem BioAssay AID2284374 (EPA ToxCast)
